Assay [1] can be described thus: qHTS to identify inhibitors of the type 1 interferon - major histocompatibility complex class I in skeletal muscle: primary screen against the NCATS Mechanism Interrogation Plate v5.0 (MIPE) Libary (AID 1347411). Further: nearly all actives have a fitted effect of over 65% in size. Further: potency means the concentration at half of the fitted maximal effect. In outline:
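Luminescence from HiBiT-tagged endogenous HLA-B*08:01 served as the MHC class I read-out. CRISPR-engineered C25cl48 human myoblasts received 4.0 ng/ml IFN-beta plus compound for 24 hrs, with an 11-point, 1:3 series topping at 46 uM final.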
On the technique in general: qHTS replaces the single test concentration by a dilution series.

Assay [2] addresses Calcium and integrin-binding protein 1 (Homo sapiens) (UniProt Q99828). Description: Primary qHTS for Identification of Calcium Integrin Binding Protein 1 (CIB1) Competitor (AID 1508620). Further: potency means the concentration at half of the fitted maximal effect. The method in brief:
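Fluorescence polarization competition: GST-tagged CIB1 (1 uM final) preincubated with compound 15 min at room temperature, then FITC-labelled alphaIIb peptide (100 nM final) added. After 15 min at room temperature, polarization read at Ex 480/Em 540.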

Assay [3] deals with Cytochrome P450 2C9 (Homo sapiens) (UniProt P11712). The assay is described as follows: Cytochrome P450 family 2 subfamily C member 9 (CYP2C9) small molecule antagonists: luciferase biochemical (cell-free) qHTS assay (AID 1645842; active means well fitted curve in the direction sought with a large enough effect in the repeat runs; an effect the other way counts as inactive or inconclusive; further: nearly all actives have a fitted effect of over 55% in size; further: potency means the concentration at half of the fitted maximal effect). The method in brief: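 Luminescence, after 20 min with luciferin detection reagent, reflected CYP2C9 turnover during a 1 h NADPH-driven reaction at 37C. Enzyme-substrate mix contained 0.4% bovine serum albumin and was preincubated with compound 10 min at room temperature.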

Assay [4] addresses N-terminal Xaa-Pro-Lys N-methyltransferase 1 (Homo sapiens) (UniProt Q9BV86). The assay is described as follows: Confirmatory qHTS for Inhibitors of N-terminal methyltransferase 1 (NTMT1): MTaseGlo Assay (AID 1645874). Further: potency means the concentration at half of the fitted maximal effect; nearly all actives have a fitted effect of over 65% in size. In outline: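 Luminescent MTase-Glo read-out of SAH. 125 nM NTMT1, 100 uM SAM, 1 uM SPKRIA substrate, 30 min RT reaction after 15 min compound preincubation. Normalized to no-enzyme and DMSO controls; Hill fit.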

The nature of assay [5]: Primary qHTS for inhibitors of nuclear receptor binding SET domain protein 2 (NSD2) in an isogenic RCH-ACV NSD2 p.E1099K mutant (9B) (AID 1645876). Further: nearly all actives have a fitted effect of over 70% in size. Further: potency means the concentration at half of the fitted maximal effect.
Assay [6] has as its target Cytochrome P450 2D6 (Homo sapiens) (UniProt P10635). The assay is described as follows: Cytochrome P450 family 2 subfamily D member 6 (CYP2D6) small molecule antagonists: luciferase biochemical (cell-free) qHTS assay (AID 1645840; active means well fitted curve in the direction sought with a large enough effect in the repeat runs; an effect the other way counts as inactive or inconclusive; further: nearly all actives have a fitted effect of over 55% in size; further: potency means the concentration at half of the fitted maximal effect). In outline: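 P450-Glo luminescent screen: recombinant CYP2D6 enzyme–proluciferin substrate mix preincubated with compound 10 min at room temperature, then NADPH regeneration added for 1 h at room temperature. Detection reagent added for 20 min; luciferin light read as relative luminescence units.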

Assay [7] is described as follows: qHTS to identify inhibitors of the type 1 interferon - major histocompatibility complex class I in skeletal muscle: primary screen against the NCATS Pharmaceutical Collection (AID 1347407).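 Further: luminescence of HiBiT knocked into endogenous HLA-B as interferon-induced MHC class I level.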 In outline:
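Cells were seeded with 4 ng/ml IFN-beta, incubated 1 h, then dosed with compounds over eight 1:5 steps up to 46 uM final. After 24 h at 37 C, HiBiT lytic reagent was added and luminescence read after 10 min lysis in the dark.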

Assay [8] deals with Protein phosphatase 1D (Homo sapiens) (UniProt O15297). Description: RapidFire Mass Spectrometry qHTS Assay for Modulators of WT P53-Induced Phosphatase 1 (WIP1) (AID 1347424).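 Further: amount of dephosphorylated VEPPL-S-QETFS peptide product formed by WIP1.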 Further: potency means the concentration at half of the fitted maximal effect. In outline:
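10 nM WIP1 preincubated with compounds 1 hr at room temperature in pH 7.5 Tris buffer with 30 mM MgCl2, 1 mM TCEP; 2 uM VEPPL-pS-QETFS phosphopeptide for 5 min, formic acid quench; dephosphorylated product quantified by RapidFire MS against labelled standard.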

The target is the same in assay [9]. Description: Rhodamine-PBP qHTS Assay for Modulators of WT P53-Induced Phosphatase 1 (WIP1) (AID 1347425). The method in brief: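 Read-out: Rhodamine-PBP fluorescence (ex 525/em 598 nm) for released Pi, read each minute for 11 min after adding 10 uM VEPPL-pS-QETFS; signal taken as f1 minus pre-substrate f0. Enzyme 5 nM WIP1 with 1 hr room-temperature compound preincubation.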

Assay [10] is described as follows: A High-Content qHTS Against Drug Library for the Identification of Small Molecules that Inhibit DYT1 Early Onset Primary Dystonia-Associated Cell Pathology (AID 1645839; calls by dose curve; further: potency means the concentration at half of the fitted maximal effect). The method in brief: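 Flp-In T-REx 293 cells with tetracycline-inducible EGFP-delE hTOR1A (WT EGFP-hTOR1A as reference), 800 cells/well; compound added with tetracycline, 48 h at 37 C. Fixed, permeabilized cells imaged; %pathology (punctate TorsinA) primary, cell count counterscreen.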

Assay [11] in a line: Primary qHTS for inhibitors of La Crosse Virus (LACV) - induced cell death in SH-SY5Y cells (AID 1508616).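 Further: top concentration of the series differs between compounds; higher means more rescue of cells from virus-induced death.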 In outline: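 Protection against LACV-induced cell death is scored in SH-SY5Y cells exposed to compounds and virus (0.01 MOI) for 6 days. Data normalized to virus-infected DMSO wells and virus-free DMSO wells.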
Assay [12] in a line: Confirmatory qHTS for small molecule stabilizers of the endoplasmic reticulum resident proteome: Secreted ER Calcium Modulated Protein (SERCaMP) assay (AID 1508628). Further: series mostly up to about 76 µM; nearly all actives have a fitted effect of over 40% in size. The method in brief: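 SH-SY5Y cells stably expressing GLuc-SERCaMP, treated 16 h with compound (primary 1.53, 7.67, 38.3 uM; confirmation 11 concentrations, up to 76.6 uM), then 100 nM thapsigargin for 4 h. Secreted Gaussia luciferase in medium read by coelenterazine luminescence.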

Assay [13] deals with Cytochrome P450 3A4 (Homo sapiens) (UniProt P08684). Description: Cytochrome P450 family 3 subfamily A member 4 (CYP3A4) small molecule antagonists: luciferase qHTS assay (AID 1645841; active means well fitted curve in the direction sought with a large enough effect in the repeat runs; an effect the other way counts as inactive or inconclusive; further: nearly all actives have a fitted effect of over 45% in size). In outline: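 P450-Glo CYP3A4 enzyme with proluciferin substrate preincubated 10 min with compound at room temperature, then NADPH regeneration 1 h. Luciferin detection reagent added for 20 min; luminescence recorded. Ketoconazole positive control.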

Assay [14] can be described thus: Primary qHTS for small molecule stabilizers of the endoplasmic reticulum resident proteome: Secreted ER Calcium Modulated Protein (SERCaMP) assay (AID 1508630). In outline: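 GLuc-SERCaMP-expressing SH-SY5Y cells, pretreated 16 h with compound, are challenged with thapsigargin to empty ER calcium stores; after 4 h, coelenterazine is added directly to the medium and luminescence is imaged.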

Several values for one entry are separate records, joined by “and”; a condition that tells them apart may be missing. Equal entries are not always repeated. Results filed as inconclusive are left out. Activity calls are given as the source filed them. Unless noted, the call rests on the fitted dose curve; in most records, active means well fitted curve in the direction sought with a large enough effect; inconclusive means small, poorly fitted or top-dose-only effect, or another doubt; inactive means no such curve, though single readings can be large; an effect the other way counts as inactive or inconclusive.

Here are results for 22 molecules from PubChem BioAssay (NCATS).

Cytochrome P450 2D6 (Homo sapiens), sequence (P10635 whole entry, looked up): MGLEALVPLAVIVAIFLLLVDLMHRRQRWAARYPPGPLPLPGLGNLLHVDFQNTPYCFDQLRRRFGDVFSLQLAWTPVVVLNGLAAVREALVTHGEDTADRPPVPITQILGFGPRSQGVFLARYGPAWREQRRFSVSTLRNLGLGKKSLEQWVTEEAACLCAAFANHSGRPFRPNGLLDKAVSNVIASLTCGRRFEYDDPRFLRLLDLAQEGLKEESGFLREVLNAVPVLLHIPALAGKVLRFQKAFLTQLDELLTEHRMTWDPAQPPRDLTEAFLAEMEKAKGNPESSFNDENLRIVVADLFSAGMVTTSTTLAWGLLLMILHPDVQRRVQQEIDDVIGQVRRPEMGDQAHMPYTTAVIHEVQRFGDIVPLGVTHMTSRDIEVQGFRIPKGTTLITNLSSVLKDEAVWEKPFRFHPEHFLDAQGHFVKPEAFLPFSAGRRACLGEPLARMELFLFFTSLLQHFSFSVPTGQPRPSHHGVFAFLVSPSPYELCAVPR
Cytochrome P450 2C9 (Homo sapiens), sequence (P11712 whole entry, looked up): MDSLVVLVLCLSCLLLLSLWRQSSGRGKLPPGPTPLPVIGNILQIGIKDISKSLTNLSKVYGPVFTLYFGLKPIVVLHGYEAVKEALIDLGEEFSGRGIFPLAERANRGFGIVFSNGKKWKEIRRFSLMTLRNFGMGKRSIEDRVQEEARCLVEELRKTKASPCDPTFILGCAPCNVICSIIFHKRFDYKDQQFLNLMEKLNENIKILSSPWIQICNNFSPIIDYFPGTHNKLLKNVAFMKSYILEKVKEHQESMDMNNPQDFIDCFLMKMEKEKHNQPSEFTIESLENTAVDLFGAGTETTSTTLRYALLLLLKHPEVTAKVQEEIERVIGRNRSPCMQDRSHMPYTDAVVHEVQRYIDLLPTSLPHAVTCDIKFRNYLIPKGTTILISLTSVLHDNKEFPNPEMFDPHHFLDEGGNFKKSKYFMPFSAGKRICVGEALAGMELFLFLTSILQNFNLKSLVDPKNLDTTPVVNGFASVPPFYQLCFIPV
Calcium and integrin-binding protein 1 (Homo sapiens), sequence (Q99828 whole entry, looked up): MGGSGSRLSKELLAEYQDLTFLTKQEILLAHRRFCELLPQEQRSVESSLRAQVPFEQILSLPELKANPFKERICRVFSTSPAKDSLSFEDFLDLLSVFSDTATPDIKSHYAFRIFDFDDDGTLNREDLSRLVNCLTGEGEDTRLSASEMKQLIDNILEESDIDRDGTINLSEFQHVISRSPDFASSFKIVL
Protein phosphatase 1D (Homo sapiens), sequence (O15297 whole entry, looked up): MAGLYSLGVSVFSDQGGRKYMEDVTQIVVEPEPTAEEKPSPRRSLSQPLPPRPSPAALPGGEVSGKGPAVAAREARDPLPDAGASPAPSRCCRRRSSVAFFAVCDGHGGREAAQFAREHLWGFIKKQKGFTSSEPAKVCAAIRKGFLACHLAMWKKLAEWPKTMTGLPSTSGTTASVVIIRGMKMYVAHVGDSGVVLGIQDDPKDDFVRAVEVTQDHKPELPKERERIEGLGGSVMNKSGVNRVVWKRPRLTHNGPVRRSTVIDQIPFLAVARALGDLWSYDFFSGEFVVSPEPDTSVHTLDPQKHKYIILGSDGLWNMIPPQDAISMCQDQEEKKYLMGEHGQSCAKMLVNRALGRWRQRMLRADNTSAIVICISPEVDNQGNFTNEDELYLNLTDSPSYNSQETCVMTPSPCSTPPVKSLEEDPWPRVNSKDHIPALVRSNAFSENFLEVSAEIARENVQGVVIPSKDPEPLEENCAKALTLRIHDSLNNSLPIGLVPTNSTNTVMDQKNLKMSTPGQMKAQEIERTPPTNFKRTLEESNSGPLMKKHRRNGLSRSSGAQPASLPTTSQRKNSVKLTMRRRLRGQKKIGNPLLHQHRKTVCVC
N-terminal Xaa-Pro-Lys N-methyltransferase 1 (Homo sapiens), sequence (Q9BV86 whole entry, looked up): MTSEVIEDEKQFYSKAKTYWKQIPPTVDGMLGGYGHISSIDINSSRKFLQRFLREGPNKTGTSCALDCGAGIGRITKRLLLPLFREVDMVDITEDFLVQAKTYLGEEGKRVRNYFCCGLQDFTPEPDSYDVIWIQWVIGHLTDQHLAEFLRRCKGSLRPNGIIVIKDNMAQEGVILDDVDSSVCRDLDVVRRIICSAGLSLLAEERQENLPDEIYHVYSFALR
Cytochrome P450 3A4 (Homo sapiens), sequence (P08684 whole entry, looked up): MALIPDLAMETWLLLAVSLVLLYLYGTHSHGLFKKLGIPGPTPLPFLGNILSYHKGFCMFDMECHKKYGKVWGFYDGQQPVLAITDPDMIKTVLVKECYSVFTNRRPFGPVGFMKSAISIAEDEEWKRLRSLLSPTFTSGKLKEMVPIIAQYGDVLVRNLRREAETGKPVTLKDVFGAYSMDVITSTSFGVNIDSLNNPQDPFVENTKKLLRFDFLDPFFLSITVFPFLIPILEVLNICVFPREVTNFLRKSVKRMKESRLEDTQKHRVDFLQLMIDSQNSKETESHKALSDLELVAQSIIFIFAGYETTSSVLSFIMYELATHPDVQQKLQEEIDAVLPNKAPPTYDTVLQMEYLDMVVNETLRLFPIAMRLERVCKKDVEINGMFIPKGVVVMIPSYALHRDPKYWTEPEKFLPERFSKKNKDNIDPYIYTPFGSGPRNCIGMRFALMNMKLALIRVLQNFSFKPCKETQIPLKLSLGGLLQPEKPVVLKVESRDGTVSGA

For the molecule `CCOc1cc2ncc(C#N)c(Nc3ccc(F)c(Cl)c3)c2cc1NC(=O)/C=C/CN(C)C`, the Potency in [1] was 2.62 µM (active); in [3], 3.79 µM (active); in assay [4], 1.2 µM (active); in assay [5] it was 459 nM (active) and 742 nM (active). Also, the Potency entry in assay [2] is “inactive”.
For `Cc1c(F)cc(C(=O)NC2CC2)cc1-c1c(F)cn2c(C(C)(C)C)nnc2c1F`, the Potency result in assay [1] and in assay [2] was “inactive” in each case.
On to `CC(O)c1cc(C(=O)N[C@@H](C)Cn2ccc(-c3ccc(C#N)c(Cl)c3)n2)n[nH]1` (stereo partly specified), for which the Potency result in assay [1] and in [2] was “inactive” each time.
Consider `CCNC(=O)Nc1ncc(-c2cc(-c3c(C)cc(OC)cc3C)nc(-c3cnccn3)n2)s1`, for which the Potency result in [1], in assay [2] and in [5] was “inactive” each time. Moreover, the Potency is 8.49 µM (active) in assay [6] and 3.79 µM (active) in assay [3].
As for `O=C(/C=C/c1cccc(S(=O)(=O)Nc2ccccc2)c1)NO`, the Potency in assay [1] was 2.34 µM (active); in assay [6], 21.3 µM (active); in [3], 10.7 µM (active); in assay [5], 356 nM (active) and 296 nM (active). In [2], the Potency entry was “inactive”.
For the molecule `CCNCc1nc2c(N)nc3ccccc3c2n1CC(C)(C)O`, the Potency entry in [1] and in assay [2] was “inactive” throughout. For the same molecule, in [6], the Potency is 5.35 µM (active).
Regarding `COc1ccc(C(=O)C2CCN(CC(=O)N(Cc3nc4c(c(=O)[nH]3)COCC4)CC3CC3)CC2)cc1`, the Potency entry in assay [1], in assay [2], in [6] and in assay [5] was “inactive” throughout. The Potency in [3] was 8.49 µM (active).
In the case of `Nc1ccccc1N`, the molecule was classed as inactive in [7] and in assay [9]. In addition, the Potency result in [8] was “inactive”. Moreover, the Potency in [2] is 100 µM (active); in assay [10] it was 35.5 µM (active); in assay [6], 14.6 µM (active); in [3], 35.6 µM (active).
As for `CCN1CCN(Cc2ccc(NC(=O)c3ccc(C)c(/C=C/c4cnc5[nH]ccc5c4OC)c3)cc2C(F)(F)F)CC1`, the Potency is 6.58 µM (active) in assay [1]; 6.74 µM (active) in assay [6]; 12 µM (active) in [3]; 129 nM (active) and 1.05 µM (active) in assay [5]. Moreover, in assay [2], the Potency result was “inactive”.
As for `CCN1CCN(Cc2ccc(Nc3ncc(F)c(-c4cc(F)c5nc(C)n(C(C)C)c5c4)n3)nc2)CC1`, the Potency is 10.4 µM (active) in assay [1]; 20 µM (active) in assay [4]; 728 nM (active) and 468 nM (active) in assay [5]. Moreover, the Potency entry in assay [2] and in assay [3] was “inactive” throughout.
For the molecule `COc1cc2ncnc(Nc3ccc(F)c(Cl)c3)c2cc1NC(=O)/C=C/CN1CCCCC1`, the Potency in assay [1] was 7.39 µM (active); in [4], 35.5 µM (active); in [5], 4170 nM (active). In addition, the Potency entry in assay [2] and in assay [3] was “inactive” each time.
For the molecule `CNCc1ccc(-c2cc(-c3nc(-c4ccc(S(=O)(=O)C(C)C)cc4)cnc3N)on2)cc1`, the Potency result in assay [1], in [2] and in assay [6] was “inactive” throughout. In addition, the Potency in [3] was 2.13 µM (active); in assay [5], 183 nM (active) and 83.3 nM (active).
As to `Cc1cc(Nc2cc(N3CCN(C)CC3)nc(/C=C/c3ccccc3)n2)n[nH]1`, the Potency in [1] was 5.23 µM (active); in [5], 728 nM (active) and 934 nM (active). Further, the Potency result in assay [2] and in assay [3] was “inactive” in each case.
Take `CCN1CCN(Cc2ccc(NC(=O)c3ccc(C)c(NC(=O)c4cncc(-c5cccs5)c4)c3)cc2C(F)(F)F)CC1`: the Potency in [1] was 2.94 µM (active); in assay [6] it was 3.38 µM (active); in [5] it was 45.9 nM (active) and 166 nM (active). For the same molecule, in assay [2], the Potency entry was “inactive”.
`CCOCCOC(=O)/C=C/c1ccc(OC)cc1`: the molecule was called inactive in assay [7] and in [9]. Further, the Potency result in assay [8], in assay [2], in [10] and in [6] was “inactive” each time.
`Cc1ccc(NC(=O)Nc2cc(C(F)(F)F)ccc2F)cc1Nc1ccc2c(c1)NC(=O)/C2=C\c1ccc[nH]1`: the Potency in assay [1] is 23.4 µM (active); in assay [5], 11.5 µM (active) and 16.6 µM (active). Further, the Potency entry in [2], in assay [6] and in assay [3] was “inactive” each time.
On to `CCCCNc1ncc2c(-c3ccc(CN4CCN(C)CC4)cc3)cn(C3CCC(O)CC3)c2n1` (stereo unspecified), for which the Potency in [1] was 9.3 µM (active); in [3], 15.1 µM (active); in [5], 1.64 µM (active) and 2.95 µM (active). For the same molecule, the Potency entry in [2] was “inactive”.
Regarding `Cc1ccc(N)cc1O`, the outcome in assay [7], in assay [11] and in [12] was inactive. Besides, the Potency in assay [8] is 44.7 µM (active); in assay [3] it was 20 µM (active).
For `CS(=O)(=O)N1CCC(NC(=O)c2[nH]ncc2NC(=O)c2c(Cl)cccc2Cl)CC1`, the Potency in assay [1] is 1.47 µM (active); in assay [3], 21.3 µM (active); in assay [5], 525 nM (active). Also, the Potency entry in [2] and in [13] was “inactive” each time.
`COCCOc1ccc(N2CCN(CCn3ncc4c3nc(N)n3nc(-c5ccco5)nc43)CC2)cc1`: the Potency entry in assay [1], in assay [2], in [6], in assay [3] and in assay [5] was “inactive” in each case.
With `COc1cc(C(=O)NC2CCN(C)CC2)c(F)cc1Nc1ncc2c(n1)N(C1CCCC1)CC(F)(F)C(=O)N2C`, the Potency in assay [1] is 14.7 µM (active); in assay [3] it was 5.35 µM (active); in assay [5], 59 nM (active). The Potency result in assay [2] and in assay [6] was “inactive” each time.
On to `O=C(O)c1ccccc1NCCc1ccccc1`, for which the call in assay [7], in [9], in assay [11] and in assay [14] was inactive. The Potency entry in [8], in assay [2], in assay [10] and in assay [5] was “inactive” in each case. For the same molecule, in assay [6], the Potency is 11 µM (active).
